# Experimental data: PubChem BioAssay AID2013 (Sanford-Burnham Center for Chemical Genomics, 2009)
# Where “and” joins values, the source holds several entries; their conditions need not be identical. Equal entries are not always repeated. Screen size: about 290,000 compounds; about 370 (0.13%) were called active. The sample holds actives, similar compounds and a random draw of the others, so the mix is not that of the screen.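 Rule for the calls: active = spots per cell inhibited over 60%, with over 100 cells counted and total cytoplasm intensity under 500,000; inconclusive = wells with under 100 cells, flagged as likely toxic; inactive = the rest.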 Measured potencies and affinities stand elsewhere. More than one record can exist for a structure, and the calls need not agree.
# Target: G-protein coupled receptor 55 (Homo sapiens) (UniProt Q9Y2T6)
# Assay: GPR55 antagonists blocking LPI-driven arrestin recruitment, primary screen, imaging, U2OS, beta-arrestin-GFP, LPI agonist (AID 2013);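 note: U2OS cells stably carrying GPR55 and arrestin-GFP stimulated by 5 µM LPI near EC80; imaged beta-arrestin-GFP aggregate spots per cell after agonist stimulation; plate controls were LPI-stimulated DMSO wells for no effect and DMSO wells without LPI for full effect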
# Details: U2OS GPR55 beta-arrestin-GFP translocation imaging, LPI antagonism; at 10 µM; stronger effect = higher value
# Sequence of G-protein coupled receptor 55 (Homo sapiens) (Q9Y2T6 whole entry, looked up): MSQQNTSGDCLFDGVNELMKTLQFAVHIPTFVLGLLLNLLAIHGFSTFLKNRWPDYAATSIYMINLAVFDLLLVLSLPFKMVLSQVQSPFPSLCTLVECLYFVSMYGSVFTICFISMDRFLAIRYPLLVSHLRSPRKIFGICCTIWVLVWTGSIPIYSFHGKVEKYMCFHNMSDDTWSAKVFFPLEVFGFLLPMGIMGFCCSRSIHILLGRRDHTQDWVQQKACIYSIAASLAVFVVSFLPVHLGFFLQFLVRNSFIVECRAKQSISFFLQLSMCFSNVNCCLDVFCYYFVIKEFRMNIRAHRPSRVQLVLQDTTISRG
row,Compound,inhibition
1,CCOCCOC(=O)C1=C(C)NC(=O)NC1c1cc2c(cc1Br)OCO2 (stereo unspecified),5.8% (inactive)
2,Cc1[nH]c2ccccc2c1[C@H]1[C@@H](CC#N)C1(C)C,30.6% (inactive)
3,Cc1c(CN2CCN(CC(C)(C)C)C(CCO)C2)[nH]c2ccccc12 (stereo unspecified),7.5% (inactive)
4,Cc1cccc2c1CC(C)(C)NC2=C(C#N)C#N,5% (inactive)
5,COc1ccc(CCNC(=O)[C@H](C)NC(=O)[C@@H]2CSC3c4ccccc4C(=O)N32)cc1 (stereo partly specified),9.5% (inactive)
6,Nc1cc(=O)[nH]c(SC/C=C/c2ccccc2)n1,-21.6% (inactive)
7,NC(=NC(=O)c1ccccc1)N1CCN(C(c2ccccc2)c2ccccc2)CC1,22.5% (inactive)
8,O=C1C(Cc2ccc(Br)cc2)SC(=Nc2ccccc2)N1c1ccccc1 (stereo unspecified),7.8% (inactive)
9,O=C(N1CCC(n2nc(-c3ccccc3)oc2=O)CC1)C1(c2ccccc2)CC1,-6.7% (inactive)
10,COc1ccc(C2c3ccc(O)cc3Oc3ncn4nc(-c5ccccn5)nc4c32)cc1OC (stereo unspecified),14.6% (inactive)
11,CNc1oc(C)nc1S(=O)(=O)c1ccccc1,-6.5% (inactive)
12,Cc1nc(COc2ccc(C(=O)Nc3ccccc3N3CCOCC3)cc2)cs1,2.8% (inactive)
13,COc1ccc(NS(=O)(=O)c2ccc(OC)c(N(C)S(=O)(=O)c3ccc(Cl)cc3)c2)cc1,1.4% (inactive)
14,O=C(Nc1ccccc1N1CCOCC1)c1cccnc1Cl,3.4% (inactive)
15,Fc1ccc(NC(=S)NC2CCN(Cc3ccccc3)CC2)cc1,28.1% (inactive)
16,C/C(=N/NC(=O)CNC(=O)c1cccnc1)c1cccc([N+](=O)[O-])c1,-4.3% (inactive)
17,c1cc2c3c(cccc3c1)C(N1CCCCCC1)=N2,17.5% (inactive)
18,Oc1ccc(-c2c(-c3ccsc3)sc3ccccc23)cc1,6.5% (inactive)
19,O=C(N/N=C/c1ccoc1)c1ccccc1O,-2.7% (inactive)
20,CC1=NN(c2cccc(C(=O)O)c2)C(=O)/C1=C\C=C\c1ccco1,10.3% (inactive)
21,COc1ccc(CN(CCC#N)C(=S)NC(=O)c2ccccc2)cc1,21.1% (inactive)
22,Cc1ccc(CNC(=O)c2ccc(CS(=O)(=O)c3ccccc3C)o2)cc1,7.3% (inactive)
23,Cc1cccc(C(=O)Oc2ccc(/C=N/NC(=O)c3ccc(O)cc3)cc2)c1,0.3% (inactive)
24,N=c1c2c(ncn1Cc1ccco1)Oc1ccc3ccccc3c1C2c1ccccc1 (stereo unspecified),17.8% (inactive)

row,Compound,inhibition
1,O=C(NC1CCCCC1)C(c1ccco1)N(C(=O)C(F)(F)F)C1CC1 (stereo unspecified),-2.5% (inactive)
2,CCCN1C(=O)/C(=C/c2c(NCCCOCC)nc3c(C)cccn3c2=O)SC1=S,8% (inactive)
3,COc1cc(NC(=O)C2CCN(S(=O)(=O)c3cccnc3)CC2)cc(OC)c1OC,8.8% (inactive)
4,O=Cc1cn(CC(=O)N2CCOCC2)c2ccccc12,6.5% (inactive)
5,O=[N+]([O-])c1ccc(N/N=C\c2cccn2-c2ccccc2)nc1,89.6% (active)
6,O=C(O)c1cccc(N2C(=O)/C(=C/c3ccc([N+](=O)[O-])cc3)C=C2c2ccccc2)c1,-16.1% (inactive)
7,Clc1ncnc2c1oc1ccccc12,26.5% (inactive)
8,CCN(CC)CCNC(=O)c1cc2c(s1)-c1ccccc1SC2,15.9% (inactive)
9,CCN1CCN(CCNC(=O)c2ccc(/C=C3/Sc4ccccc4N(Cc4cccc(Cl)c4)C3=O)cc2)CC1,7.6% (inactive)
10,S=C(Sc1ccc(Cl)cc1)Sc1ccc(Cl)cc1,91.8% (active)
11,Cc1ncsc1CCOC(=O)c1ccc(N2CCOCC2)c([N+](=O)[O-])c1,-11% (inactive)
12,COc1cc(NC(=O)CN2CCCCC2)c(C)cc1[N+](=O)[O-],10.9% (inactive)
13,COc1ccccc1C1C(C#N)=C(N)Oc2c1c(-c1ccccc1)nn2-c1ccccc1 (stereo unspecified),96.3% (active)
14,Cc1ccccc1N=Nc1c(C)[nH]n(C(N)=S)c1=O,93.2% (active)
15,CCOc1cccc(OCCNC2CCCC2)c1,-14.7% (inactive)
16,CCOC(=O)c1c(NC(=O)c2ccc(Cl)s2)sc(C)c1C,1.6% (inactive)
17,CCOC(=O)C1CCCN(S(=O)(=O)c2cc(Br)cc3c2N(C(=O)CC)CC3)C1 (stereo unspecified),-0.6% (inactive)
18,CC(C)(NC(=O)N1CCCC1)c1cccc(C(C)(C)NC(=O)N2CCCC2)c1,0.9% (inactive)
19,COc1ccccc1OCC(=O)N1CCN(C(=O)COc2ccccc2OC)CC1,2.2% (inactive)
20,COc1cc(C2=NOC(C(=O)Nc3cc(C)on3)C2)cc(OC)c1OC (stereo unspecified),0.6% (inactive)
21,CN(CC(=O)Nc1cccc(F)c1)C(=O)c1cc(S(=O)(=O)N(C)C)ccc1N1CCCC1,13.5% (inactive)
22,COc1cccc(NCc2cc3c(C(C)(C)C)nn(-c4ccccc4)c3[nH]c2=O)c1,22.7% (inactive)
23,Cc1nc2ccc(S(=O)(=O)NC(C(=O)Nc3nccs3)C(C)C)cc2s1 (stereo unspecified),17.8% (inactive)
24,CC(C)CCN(Cc1ccco1)S(=O)(=O)c1ccc(-c2ccc(=O)[nH]n2)s1,12.8% (inactive)

row,Compound,inhibition
1,CCc1ccc(C(=O)NC(=S)Nc2ccc(N3CCOCC3)cc2)cc1,4.3% (inactive)
2,O=[N+]([O-])c1c(Nc2ccc(O)cc2)cc(Cl)c2nonc12,90.4% (active)
3,CCOC(=O)c1c(N)sc(C(O)(C(F)(F)F)C(F)(F)F)c1-c1ccc(OC)cc1OC,22.9% (inactive)
4,COc1ccccc1NC(=S)NC(NC(=O)c1ccco1)C(Cl)(Cl)Cl (stereo unspecified),3.2% (inactive)
5,CN1C2CCC1/C(=C\c1ccccc1)C(=O)/C2=C\c1ccccc1,15.1% (inactive)
6,CC1CN(S(=O)(=O)c2ccccc2)CN1C(=O)N1CCOCC1 (stereo unspecified),15.3% (inactive)
7,COc1cc(/C=C/C(=O)OCN2C(=O)c3ccccc3C2=O)ccc1OC(F)F,0.4% (inactive)
8,CCc1ccc(C(=O)COC(=O)[C@@H](NC(N)=O)[C@@H](C)CC)cc1,0.9% (inactive)
9,Cc1ccc(C(=O)NC2CC(C)(C)NC(C)(C)C2)cc1Cl,-5.9% (inactive)
10,COc1ccc(C(CCNCc2ccc(F)cc2)c2ccc(F)cc2)cc1 (stereo unspecified),45.1% (inactive)
11,O=[N+]([O-])c1c(Nc2cccc(O)c2)cc(Cl)c2nonc12,77.1% (active)
12,COc1ccc(NC(=O)CN(C)C(=O)C(C)Sc2ccccc2)cc1 (stereo unspecified),8.3% (inactive)
13,NC(=O)c1sc2nnc(-c3ccccc3)c(-c3ccccc3)c2c1N,21.8% (inactive)
14,CN1CC2(C)CN(C(c3ccccc3)c3ccccc3)CC(C)(C1)C2O (stereo unspecified),5.6% (inactive)
15,CCOc1ccc(CCNC(=O)c2ccc(CS(=O)Cc3ccc(Cl)cc3)o2)cc1OCC (stereo unspecified),13.4% (inactive)
16,N=c1n(CC(=O)c2ccc([N+](=O)[O-])cc2)c2ccccc2n1Cc1ccccc1,64.5% (active)
17,CNC(=S)NC1(C)CCS(=O)(=O)C1 (stereo unspecified),-1.4% (inactive)
18,COc1ccc(-c2cn[nH]c2-c2ccc(OCC(=O)NN)cc2O)cc1,-13.4% (inactive)
19,Oc1ccc(-c2n[nH]c(C(F)(F)F)c2-c2ccccc2)c(O)c1,20.9% (inactive)
20,CC1=Nc2cc(C(=O)NCCCOC(C)C)ccc2Sc2ccc(C)cc21,19.1% (inactive)
21,O=C(O)CSc1ncnc2scc(-c3ccccc3)c12,3.8% (inactive)
22,Cc1noc(NS(=O)(=O)c2ccc(NC(=O)c3cc(-c4ccccc4Cl)nc4ccccc34)cc2)c1C,14.9% (inactive)
23,Cc1c(Nc2cc(N3CCOCC3)c3nonc3c2[N+](=O)[O-])c(=O)n(-c2ccccc2)n1C,18.1% (inactive)
24,COc1cccc(NC(=O)c2cccc(C(=O)Nc3cccc(OC)c3)c2)c1,-0.6% (inactive)

row,Compound,inhibition
1,Cn1c(=O)n(CCc2ccccc2)c(=O)c2c1nc1n2CCCN1c1ccccc1,8.1% (inactive)
2,COc1ccccc1NC(=O)CCN1CC(C)OC(C)C1 (stereo unspecified),3.2% (inactive)
3,O=[N+]([O-])c1ncn(C23CC4CC(CC(C4)C2)C3)n1,-8.9% (inactive)
4,CCSc1nnc(-c2cccs2)o1,-4.1% (inactive)
5,CCCn1cc(S(=O)(=O)c2ccccc2)c(=O)c2cc(F)c(N3CCN(C)CC3)cc21,7.5% (inactive)
6,CCOC(=O)c1c(CN2CCOCC2)n(-c2ccccc2)c2cc(Br)c(OC)cc12,23.1% (inactive)
7,CCC(Sc1nc(N)cc(=O)[nH]1)C(=O)NC(C(=O)OC)c1ccccc1 (stereo unspecified),3.4% (inactive)
8,COc1ccc(N2C(=O)S[C@@H]3CS(=O)(=O)C[C@@H]32)cc1,14.8% (inactive)
9,S=C(Nc1cccc(Cl)c1)Nc1ccccc1Oc1ccccc1,8.7% (inactive)
10,CN1C(=O)/C(=C\c2ccccc2OCc2ccccc2)SC1=S,-1.8% (inactive)
11,Oc1ccccc1/C=N/n1cnnc1,-8.4% (inactive)
12,C#CCOCCOCCOCCNc1nc(N2CCN(C(=O)[C@H](Cc3cc4ccccc4[nH]3)n3cc([C@@H](N)C(C)CC)nn3)CC2)nc(N2CCN(C(=O)[C@H](CCCCN)n3cc([C@@H](N)CC(C)C)nn3)CC2)n1 (stereo partly specified),22.1% (inactive)
13,CC1(C)CC(=O)C(CC(=O)Nc2ccc(S(N)(=O)=O)cc2)=C(O)C1,2.1% (inactive)
14,Cc1cc2c(cc1S(=O)(=O)Nc1ccc(F)cc1)n(C)c(=O)c(=O)n2C,9.6% (inactive)
15,COC(=O)C1CCN(C2=C(NS(=O)(=O)c3ccc(Cl)cc3)C(=O)c3ccccc3C2=O)CC1,2% (inactive)
16,COc1ccc(C(=O)NC(Oc2ccccc2)C(Cl)(Cl)Cl)cc1 (stereo unspecified),-6.6% (inactive)
17,N[C@@H](Cc1cc(I)c(Oc2ccc(O)c(I)c2)c(I)c1)C(=O)O,6.9% (inactive) and 99.2% (active)
18,CCc1ccc(CCC(=O)Nc2nccs2)o1,2.3% (inactive)
19,CN(C)c1ccc(C(=O)OCC(=O)Nc2ccc(N3CCOCC3)cc2)cc1,0.2% (inactive)
20,Clc1nc(CN2CCCCC2)nc2sc3c(c12)CCC3,5.2% (inactive)
21,CCOc1ccc(NC(=O)CN(C)S(=O)(=O)c2ccc3c(c2)CCC(=O)N3)cc1,-0.4% (inactive)
22,O=C(O)CSCC(=O)Nc1ccc(S(=O)(=O)N2CCCCC2)cc1,8.7% (inactive)
23,COc1ccc(C(=O)NCC(=O)N2CCC3(CC2)NCCc2[nH]cnc23)cc1,-11.2% (inactive)
24,CN(C)/C=N/c1nc2nccc(-c3ccccc3)n2n1,-4.1% (inactive)
